Experimental findings from PubChem BioAssay (NCI) are described below.

Compounds without any hit were thinned out: in the full panel of roughly 83,000, 20% have a hit.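 Cell lines were cultured in 96-well plates, exposed to a single compound concentration, and assessed for percent growth 48 hours later.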 Unmarked numbers belong to inactive results. The source made the active and inactive calls. The calls were made as follows: active = growth percent below 10; inactive = the rest.

Common to all, as to assay: NCI-60 one-dose screen, 48 h (100 = growth as untreated, 0 = no growth, -100 = all killed)
Common to all, as to conditions: 10 µM unless noted

Assay [1] relates to SR leukemia.
The test system of assay [2] is RPMI-8226 leukemia.
Assay [3] deals with OVCAR-8 ovarian.
For assay [4], the system named is OVCAR-5 ovarian.
The subject of assay [5] is OVCAR-4 ovarian.
Assay [6] has as its system SK-OV-3 ovarian.
Assay [7] has as its system IGROV1 ovarian.
The test system of assay [8] is OVCAR-3 ovarian.
Assay [9] deals with HS 578T breast.
Assay [10] deals with NCI/ADR-RES ovarian.
Assay [11] concerns T-47D breast.
In assay [12] the test system is MDA-MB-435 melanoma.
Assay [13] concerns SW-620 colon.
Assay [14] deals with MCF7 breast.
The test system of assay [15] is HCT-116 colon.
Assay [16] has as its system HCC-2998 colon.
Assay [17] has as its system KM12 colon.
Assay [18] relates to BT-549 breast.

Consider `CCC(=C(c1ccc(OCCN(C)C)cc1)c1ccc(OCCN(C)C)cc1)c1ccc(Cl)cc1`, for which the growth in assay [1] was -43% (active); in assay [2], -43.8% (active); in [3], -21.5% (active); in assay [4], -48.7% (active); in assay [5], -20.1% (active); in assay [6] it was 95.5%. Besides, the growth in assay [7] was -76.8% (active); in assay [8], -34.8% (active); in assay [9] it was -36.1% (active); in [10] it was -25.7% (active); in [11], -56% (active); in [12], -88.6% (active). Also, the growth in assay [13] is -72.4% (active); in [14], -72.8% (active); in [15] it was -67.7% (active); in assay [16], -72.4% (active); in assay [17] it was -49.1% (active).

As for `COc1ccccc1/C=C1\Oc2ccc(O)c(O)c2C1=O`, the growth in assay [1] was 99.6%; in [2], 93.5%; in [3], 94.1%; in assay [4], 105%; in [5], 84%; in [6], 105%. Further, the growth was 98.7% in assay [7]; 102% in [8]; 87.9% in assay [9]; 98.5% in [10]; 89.5% in [18]; 93.4% in assay [12]. Also, the growth in assay [13] is 105%; in assay [14], 88.2%; in assay [15], 83.7%; in assay [16], 96.8%; in assay [17], 99.7%.

Turning to `CC(=C(c1ccc(OCCCN(C)C)cc1)c1ccc(OCCCN(C)C)cc1)c1ccc(Cl)cc1`, the growth in [1] is 21.7%; in [2], 79.3%; in [3], 100%; in assay [4], 100%; in assay [5] it was 108%; in [6], 103%. Moreover, the growth in assay [7] is 87.1%; in [8], 91.1%; in assay [9], 81.8%; in assay [10], 95.2%; in assay [18] it was 109%; in assay [12] it was 89.3%. The growth in assay [13] is 87.8%; in assay [14], 37.9%; in assay [15], 64.6%; in assay [16] it was 81.7%; in assay [17] it was 84.2%.

On to `O=C(/C=C/c1cccc(F)c1)c1cccc(OCCCOc2cccc(C(=O)/C=C/c3cccc(F)c3)c2)c1`, for which the growth in assay [1] is 6.17% (active); in [2] it was -15.7% (active); in assay [3] it was 67.6%; in assay [4], 77.8%; in assay [5], 75.3%; in assay [6] it was 124%. Also, the growth is 36.9% in assay [7]; 74.9% in assay [8]; 93.8% in assay [9]; 90.1% in [10]; 72.1% in assay [18]; 99.8% in assay [12]. The growth in [13] was 14.3%; in assay [14], 10.2%; in [15] it was -80.3% (active); in [16], 44.2%; in assay [17] it was 32.6%.

For `Cc1ccc(C(=O)Nc2ccc(CNCCN3CCOCC3)c(C(F)(F)F)c2)cc1C#Cc1cnc2cccnn12`, the growth in assay [1] was -15.7% (active); in assay [2] it was -12.8% (active); in assay [3], 13.3%; in [4] it was 33.5%; in [5], 25.1%; in assay [6], 57.7%. Also, the growth in assay [7] was 10.6%; in [8], 21.6%; in [9], -13.3% (active); in assay [10], 5.66% (active); in assay [11], 4.34% (active); in assay [12], -28% (active). The growth in assay [13] was 14.1%; in assay [14], 6.79% (active); in assay [15], 2.51% (active); in [16], 6.09% (active); in [17], 1.77% (active).

In the case of `COc1cc(-c2nc(-c3ccccc3)[nH]c2-c2ccnc(NCCCNS(=O)(=O)c3ccc(C)cc3)n2)ccc1F`, the growth in [1] was 89.4%; in [2], 54%; in assay [3], 83.8%; in assay [4], 119%; in assay [5], 108%; in assay [6] it was 148%. Further, the growth in assay [7] was 95.2%; in assay [8], 119%; in assay [9] it was 107%; in assay [11], 57.3%; in [18], 119%; in [12] it was 68.5%. The growth in assay [13] was 108%; in [14], 65.4%; in [15], 72.3%; in [16], 153%; in [17], 90.1%.

Turning to `Cc1[nH]c(C(=O)Nc2ccccc2OCc2cccc(C(=O)NCCN)c2)cc1Cl`, the growth is -3.39% (active) in assay [1]; 89.6% in [2]; 84.7% in assay [3]; 97% in assay [4]; 102% in assay [5]; 101% in [6]. Besides, the growth in assay [7] was 94.5%; in assay [8], 109%; in assay [9], 102%; in [10] it was 99.4%; in [11], 87.1%; in [18], 104%. Also, the growth was 32.4% in assay [13]; 11.3% in assay [14]; 38.2% in assay [15]; 109% in [16]; 86.4% in assay [17].

With `COC(=O)N1CCN(CCNCc2ccc(NC(=O)c3ccc(C)c(C#Cc4cnc5cccnn45)c3)cc2C(F)(F)F)CC1`, the growth was -7.7% (active) in [1]; -6.11% (active) in assay [2]; 31.6% in assay [3]; 46.2% in assay [4]; 31.1% in assay [5]; 83.1% in assay [6]. Further, the growth in assay [7] was 11.3%; in assay [8], 64.8%; in assay [9] it was -2.16% (active); in [10] it was 6.71% (active); in assay [18] it was 24.1%; in assay [12], -21.8% (active). The growth is 14.6% in assay [13]; -6.54% (active) in assay [14]; 4.9% (active) in assay [15]; 14.4% in [16]; 4.91% (active) in assay [17].
